The values below come from PubChem BioAssay AID463190 (Sanford-Burnham Center for Chemical Genomics, 2010).

Hit rate of the full screen: of about 330,000 compounds, about 7,300 (2.2%) were called active. The full list was thinned out, with actives kept by preference. A number with no mark means an inactive call.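 The calls were made as follows: active = inhibition of at least 40%; inactive = the rest.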

This experiment is described as follows: growth inhibition of tim10-1 ts yeast – luminescence, uHTS, primary screen (AID 463190).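 Also: mutant grown at 25 °C; 0% = DMSO wells with yeast and 100% = wells holding no yeast.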 Particulars: S. cerevisiae tim10-1 ts strain growth, BacTiter-Glo, 24 h; at 20 µM; stronger effect = higher value.
As usually defined, the inhibition is the drop in the measured response relative to a control, in per cent. Take `O=C1NC(=O)N(c2ccccc2)C(=O)/C1=C/c1ccc([N+](=O)[O-])s1`: the inhibition was 81.2% (active).
With `COC(=O)C1=C(c2cc3ccccc3s2)C[C@@H]2CC[C@H]1N2C(=O)NCCO` the figure was -17%; with `O=C1C2(Cl)C3(Cl)C4(Cl)C(Cl)(Cl)C5(Cl)C3(Cl)C1(Cl)C5(Cl)C24Cl` (stereo not given), -91.8%; with `CN(C)C(=O)Oc1cc(=O)n2c3c(cccc13)CCC2`, 13.3%.
With `COc1cccc(N2C(=O)NC(=O)/C(=C\c3ccc([N+](=O)[O-])s3)C2=O)c1` the figure was 70.3% (active); with `COP(=O)(OC)C(NC(=O)c1ccc(C)cc1)C(Cl)(Cl)Cl` (stereo not given), 11%.
For `CC1C2Cn3c(nc4ccccc43)C1N(C)O2` (stereo not given), the inhibition was -11.3%.
With `COc1ccc2c(c1O)-c1cccc3c1[C@@H](C2)N(C)CC3` the figure was -10%.
With `COc1ccc(N2C(=O)/C(=C/c3ccco3)C(=O)NC2=S)cc1` the figure was 23.1%; with `CCCCCn1c(=O)c(C(=O)Nc2c(C)n(C)n(-c3ccccc3)c2=O)c(O)c2ccccc21`, 45.4% (active).
With `CCCCn1c(=O)c(C(=O)Nc2ccccc2Cl)c(O)c2ccccc21` the figure was 2.29%; with `COC(=O)C1=C(c2ccc(F)cc2OCc2ccccc2)C[C@@H]2CC[C@H]1N2C(=O)NCc1ccc2[nH]ccc2c1`, 9.44%.
As for `COc1cccc(N2C(=O)NC(=O)/C(=C\c3cn(C)c4ccccc34)C2=O)c1`, the inhibition was 13.4%.
On to `CCNc1nc2[nH]c(=O)c3c(c2s1)OC(N)=C(C#N)C3c1cccs1` (stereo not given), for which the inhibition was -13.5%.
With `Cc1nc2ccccn2c1P(=S)(N1CCCCC1)N1CCCCC1` the figure was 56.2% (active); with `Fc1ccc(C2N3CCCN23)cc1` (stereo not given), -13.4%; with `CCCCCn1c(=O)c(C(=O)NCc2ccccc2)c(O)c2ccccc21`, -27.8%.
With `CNP1(NC)=Nc2nn(-c3ccccc3)c(N)c2C(c2ccccc2)=N1` the figure was -2.7%.
With `O=C(COc1ccc2ccccc2c1)N1CCN(Cc2ccncc2)CC1` the figure was 24.7%.
With `O=C(O)CCn1cc(C=C2C(=O)NC(=S)NC2=O)c(-c2cccc(Br)c2)n1`, the inhibition was 23.4%.
With `CC(=O)N(C1=NCCCS1)c1ccccc1F` the figure was 3.96%; with `N#CC1=C(N)Oc2c(c(=O)oc3ccccc23)C1c1ccccc1OC(=O)c1cccs1` (stereo not given), 46.4% (active); with `CCc1ccc(OCC(=O)N2CCN(CC(=O)Nc3ccccc3Cl)CC2)cc1`, 12.7%.
With `O=C(CCCn1c(=O)[nH]c2cc(Cl)ccc2c1=O)N1CCC2(CC1)OCCO2` the figure was 17.3%.
With `O=C(O)c1ccccc1NC(=O)C1C2CCC(O2)C1C(=O)O` (stereo not given) the figure was -7.62%.
